The results in this text go back to publication PMC8384837, “Expanding the binding specificity for RNA recognition by a PUF domain”.

One experiment addresses PUM1 PUF domain R4-DYS (Homo sapiens, UniProt Q14671 828-1176, N971D;H972Y;Q975S). Nature of the experiment: yeast three-hybrid, YBZ-1, SC-Leu-His + 0.5 mM 3-AT, 4 days. The conditions noted are these: tags: N-Gal4 AD-HA kept; label: inside an RPR1-promoter hybrid RNA with tandem MS2 sites; ssRNA. An outline of the steps: (§1)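 A centromeric plasmid in strain YBZ-1 co-expressed Pumilio-1 PUF domain libraries, randomized at the three base-contacting residues of each repeat, with matching RNA elements; the strain carries a LexA–MS2 coat fusion and a HIS3 reporter. After four days on SC-Leu (input) or SC-Leu-His + 0.5 mM 3-AT (selection), the repeat regions were PCR-amplified and Illumina-sequenced. The interaction score is the log change in variant frequency from input to selection, using log2 and a pseudocount of 1 where absent.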
Turning to “GGCUAGAACUAGUGGAUCCCCCGGCGCCCGGCGGCUCGAGCCCGGGUAAGUGUAUAUAGUCUGCAUGCCGCCGGGCGCCAUGCCUGCAGGUCGACUCUAGAAAACAUG”, the binding signal was 7.01 log2 enrichment (interaction score).
Still for that read-out and setting: then “GGCUAGAACUAGUGGAUCCCCCGGCGCCCGGCGGCUCGAGCCCGGGUAAGUGUACAUAGUCUGCAUGCCGCCGGGCGCCAUGCCUGCAGGUCGACUCUAGAAAACAUG”, with 5.76 log2 enrichment (interaction score); and “GGCUAGAACUAGUGGAUCCCCCGGCGCCCGGCGGCUCGAGCCCGGGUAAGUGUAAAUAGUCUGCAUGCCGCCGGGCGCCAUGCCUGCAGGUCGACUCUAGAAAACAUG”, with 4.45 log2 enrichment (interaction score).

The target of another experiment is PUM1 PUF domain R3-LWL (Homo sapiens, UniProt Q14671 828-1176, C935L;R936W;Q939L). The experiment is described as above. The conditions noted are these: tags: N-Gal4 AD-HA kept; label: inside an RPR1-promoter hybrid RNA with tandem MS2 sites; ssRNA. Put shortly:
as §1
As for “GGCUAGAACUAGUGGAUCCCCCGGCGCCCGGCGGCUCGAGCCCGGGUAAGUGUAAUUAGUCUGCAUGCCGCCGGGCGCCAUGCCUGCAGGUCGACUCUAGAAAACAUG”, the binding signal is 4.13 log2 enrichment (interaction score).
As to “GGCUAGAACUAGUGGAUCCCCCGGCGCCCGGCGGCUCGAGCCCGGGUAAGUGUAAGUAGUCUGCAUGCCGCCGGGCGCCAUGCCUGCAGGUCGACUCUAGAAAACAUG”, the binding signal is 4.64 log2 enrichment (interaction score).
Still for that read-out and setting: then “GGCUAGAACUAGUGGAUCCCCCGGCGCCCGGCGGCUCGAGCCCGGGUAAGUGUAAAUAGUCUGCAUGCCGCCGGGCGCCAUGCCUGCAGGUCGACUCUAGAAAACAUG”, with 2.69 log2 enrichment (interaction score).
